# DAT uptake mod = changed human dopamine transporter uptake under cocaine IC80; Q01959; LLC-PK1 hDAT cells, [14C]-dopamine uptake with cocaine IC80; actives deviate in either direction; B-score at 10 µM; hit rate 1.3% among 110,000; AID 449768;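 active = Z score or B-score, a plate-position-corrected score, falls beyond the plate's 99.7% confidence bounds, in either direction; inactive = both scores lie inside the 99.7% bounds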;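 note: scored against the spread of the other compound wells on the same plate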
# D1 allo mod = allosteric modulators of human D1 dopamine receptor; B-score at 10 µM; HEK293 D1, CRE-luciferase, dopamine EC30 potentiation; actives deviate in either direction; P21728; hit rate 5.9% among 58,000; AID 641;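 active = luminescence count or its row- and column-corrected plate score outside the 99.7% band of the plate's sample wells, on either side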
# Target sequence (P21728 whole entry, looked up): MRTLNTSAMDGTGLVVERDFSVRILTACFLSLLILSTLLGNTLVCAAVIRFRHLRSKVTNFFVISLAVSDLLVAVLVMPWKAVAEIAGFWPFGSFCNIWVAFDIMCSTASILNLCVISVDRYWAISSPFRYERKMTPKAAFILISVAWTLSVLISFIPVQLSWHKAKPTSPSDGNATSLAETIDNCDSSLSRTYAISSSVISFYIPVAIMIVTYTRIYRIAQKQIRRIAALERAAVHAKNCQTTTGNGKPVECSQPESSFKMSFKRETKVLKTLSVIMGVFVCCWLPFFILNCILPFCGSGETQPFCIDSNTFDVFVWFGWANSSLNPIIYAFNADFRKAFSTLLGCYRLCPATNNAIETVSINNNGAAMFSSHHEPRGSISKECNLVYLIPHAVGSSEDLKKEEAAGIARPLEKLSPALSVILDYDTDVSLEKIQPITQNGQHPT
# CYP2C19 inh = blocks human cytochrome P450 2C19. P33261. hit rate 21% among 96,000. AID 778. CYP2C19 Supersomes, luciferin-H EGE luminescence, 30 min. inhibition, % at 5 µM;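 active = CYP2C19 inhibition above a set limit at 5 µM in the primary screen, cut at about 50% in these data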;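 note: plate controls were negative control wells for no effect and 2.5 mM tranylcypromine positive control for full effect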
# CYP2C9 inh = inhibitors of human CYP2C9; P11712; CYP2C9 Supersomes, luciferin-H conversion, luminescence; inhibition, % at 5 µM; hit rate 20% among 96,000;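 active = blocking of liver enzyme CYP2C9 beyond about 50% at 5 µM, limit read from the data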
# CYP2C9 activ = increases human cytochrome P450 2C9 activity | P11712 | recombinant CYP2C9, luciferin-H conversion, luminescence; stronger effect = higher value; factor 1 = untreated enzyme, 0 = blocked | activation factor at 5 µM | hit rate 1.4% among 96,000 | AID 1024;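 active = activation factor of 2 or more for CYP2C9 at a 5 µM dose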;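 note: 0 = sulfaphenazole-blocked wells and 1 = vehicle-only wells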
# CYP2C19 act = increases human CYP2C19 enzyme activity. 96,000 tested, under 10 active. recombinant CYP2C19, luciferin-H EGE luminescence; stronger effect = higher value; 0 = fully inhibited enzyme, 1 = untreated enzyme. activation factor at 5 µM. P33261;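 active = activation factor of at least 2 at 5 µM in the primary screen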;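 note: 0 = wells with 2.5 mM tranylcypromine and 1 = vehicle-only wells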
# * = called active by the depositor; . = no result given. Shown are actives, neighbours in structure and some others; about 28% of the full set was active somewhere.
SMILES,DAT uptake mod,D1 allo mod,CYP2C19 inh,CYP2C9 inh,CYP2C9 activ,CYP2C19 act
COC(=O)C1=C(C)Nc2nc(-c3ccccc3)nn2C1c1ccc(C)o1 (configuration not stated),0.67,-7.3*,66*,71*,0.3,0.3
CCc1ccc(NC(=O)N(Cc2cccnc2)Cc2ccco2)cc1,0.64,.,98*,87*,0.1,0
O=C(Nc1nnc(-c2ccncc2)s1)C1CCCO1 (configuration not stated),1.2,0.29,78*,49,0.5,0.2
Cc1nc(-c2ccccc2)nc2[nH]c(C(C)C)cc(=O)c12,-0.32,-0.16,15,81*,0.2,0.8
CN1/C(=C\C(=O)COc2ccc3c(c2)OCO3)C(C)(C)c2ccccc21,.,-0.76,24,87*,0.1,0.8
O=C(NNC(=O)C1CCCN(c2ncccn2)C1)c1ccc(F)cc1 (configuration not stated),0.13,.,-3,-20,1.2,1
O=C(Nc1nnc(-c2ccccc2Cl)o1)c1nc2ccccc2s1,0.42,.,69*,34,0.7,0.3
Cn1cc(-c2nnnn2-c2ccc(Cl)cc2)c(=O)c2ccccc21,-0.38,.,20,4,1,0.8
CCOC(=O)C1=C(CSc2nc(C)cc(C)c2C#N)OC(N)=C(C#N)C1c1cccs1 (configuration not stated),0.31,-0.11,86*,42,0.6,0.1
O=C(Oc1ccc2c(c1)C(=O)c1ccccc1CO2)c1ccccc1,-0.37,.,17,73*,0.3,0.8
Brc1ccc(Oc2ncc(CN3CCN(c4ccccc4)CC3)s2)cc1,-0.13,.,57*,71*,0.3,0.4
N#CC(C#N)=c1ccc2c(c1)NC1(CCCCC1)N=2,0.56,-0.7,30,56*,0.4,0.7
Cc1ccc(S(=O)(=O)N2CCOCC2)cc1C(=O)O,-0.58,-0.31,-3,-1,1,1
CSc1nc2c(c(=O)[nH]1)C(c1cccs1)C1=C(CCCC1=O)N2 (configuration not stated),0.68,.,3,20,0.8,1
Cc1cccc(Nc2ncnc3ccccc23)c1,-0.88,.,59*,46,0.5,0.4
Oc1c(CN2CCN(c3ccccn3)CC2)cc(Cl)c2cccnc12,-0.18,-1.5,-1,-4,1,1
COc1ccc(N/C(N)=N/c2nc(CSc3ccc(C)cc3)cc(=O)[nH]2)cc1,.,-0.96,37,29,0.7,0.6
COCCNC(=O)CCCCCn1c(=S)[nH]c2ccccc2c1=O,0.029,.,1,-14,1.1,1
Cc1[nH]c2ccc(C(=O)O)cc2c1C,1,.,99*,19,0.8,0
CC1(C)NC(=O)N(CC(O)CN2C(=O)NC(C)(C)C2=O)C1=O,0.0076,0.3,-5,1,1,1
CC1(C)C(=O)N(OCc2ccccc2)C(C)(C)C(=O)N1OCc1ccccc1,.,.,57*,36,0.6,0.4
CCn1c(CNC(=O)COc2ccc(C(C)C)cc2)nnc1SCC(=O)Nc1ccccc1F,-0.14,.,53*,71*,0.3,0.5
COC(=O)c1ccccc1NC(=O)C1CC(=O)N(C2CCCCC2)C1 (configuration not stated),0.76,0.76,66*,59*,0.4,0.3
O=C(CN(CC1CCCO1)S(=O)(=O)c1ccc(S(=O)(=O)NC2CC2)cc1)Nc1ccccc1 (configuration not stated),0.057,0.52,74*,97*,0,0.3
O=C(c1ncc[nH]1)c1ccccc1C(=O)N1CCOCC1,-0.87,-0.1,11,15,0.9,0.9
Cc1cc(NC(=O)c2noc3c2CCc2ccccc2-3)n(-c2ccccc2)n1,-1.7,2.1,-1,4,1,1
CC(C)CCn1c(=O)c2ccccc2n2c(CN3C(=O)NC4(CCC(C)CC4)C3=O)nnc12 (configuration not stated),-0.33,-0.052,0,13,0.9,1
O=C(O)CC1NC(=S)N(c2ccccc2)C1=O (configuration not stated),.,.,-7,-13,1.1,1.1
Clc1ccc(CCNc2ncnc3nc[nH]c23)cc1,-0.46,-5.3*,31,11,0.9,0.7
Cn1c(SCC(=O)N2CCN(S(=O)(=O)c3ccc(Cl)cc3)CC2)nc2ccccc21,-0.58,.,58*,-103,2*,0.4
